Assay outcomes from PubChem BioAssay.
COUP-TFII inh – NR2F2 transcriptional activity inhibitors, primary screen, cell-based, luciferase reporter, HEK293T, luminescence; COUP transcription factor 2 (Homo sapiens), P24468; HEK293T NGFI-A luciferase reporter; inhibition, % at 8.6 µM; 370,000 tested, 0.7% active;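 active = inhibition above a per-plate cutoff, mean inhibition of test wells between control levels plus 3 SD, cut at about 38% in these data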;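 note: cells cotransfected with COUP-TFII expression vector driving the NGFI-A reporter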
Target sequence (P24468 whole entry, looked up): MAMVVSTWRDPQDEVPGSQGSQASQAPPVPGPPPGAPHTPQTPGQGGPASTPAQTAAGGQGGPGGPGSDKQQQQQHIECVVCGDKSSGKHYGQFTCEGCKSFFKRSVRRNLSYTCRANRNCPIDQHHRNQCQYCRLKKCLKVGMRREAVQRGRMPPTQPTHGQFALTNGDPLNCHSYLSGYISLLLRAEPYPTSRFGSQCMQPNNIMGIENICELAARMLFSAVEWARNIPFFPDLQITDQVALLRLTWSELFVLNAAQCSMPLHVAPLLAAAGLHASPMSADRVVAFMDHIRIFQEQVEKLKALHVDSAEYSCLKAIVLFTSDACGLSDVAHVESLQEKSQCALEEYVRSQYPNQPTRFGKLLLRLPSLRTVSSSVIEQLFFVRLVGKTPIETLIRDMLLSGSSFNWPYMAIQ
SRC2 inh – inhibition of GAL4-SRC2 driven luciferase reporter, primary screen, SRC2 inhibitor project, cell-based, luminescence. Nuclear receptor coactivator 2 (Homo sapiens), Q15596. HEK293 GAL4-SRC2 luciferase reporter. inhibition, % at 9 µM. 370,000 tested, 0.17% active. AID 651957, 2012;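 active = inhibition above the mean inhibition of all tested compounds plus 3 SD, set per campaign, cut at about 52% in these data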
NR5A2 inv ag – LRH-1 (NR5A2) inverse agonists, primary screen, cell-based, luminescence, HEK293T, StAR-luciferase reporter; inhibition, % at 3.6 µM; 360,000 tested, 0.13% active; AID 602396, 2012; LRH-1 transfected, 24 h;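 active = inhibition above the mean inhibition of all tested compounds plus 3 SD, cut at about 73% in these data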
SRC1 inh – SRC1 coactivator transcriptional activity inhibitors, primary screen, cell-based, luminescence; Nuclear receptor coactivator 1 (Homo sapiens), Q15788; HEK293 GAL4-SRC1 luciferase reporter; inhibition, % at 3.6 µM; 360,000 tested, 0.12% active;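 active = inhibition above the campaign mean plus 3 SD, with each screening campaign given its own cutoff, cut at about 60% in these data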
NCOA3 inh – SRC3 coactivator transcriptional activity inhibitors, primary screen, cell-based, luminescence. Nuclear receptor coactivator 3 (Homo sapiens), Q9Y6Q9. HEK293 GAL4-SRC3 luciferase reporter. inhibition, % at 3.6 µM. 360,000 tested, 0.17% active;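 active = inhibition above a per-campaign cutoff, the mean of all compounds plus 3 SD, cut at about 60% in these data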;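 note: higher means less SRC3-driven luciferase light from the GAL4 reporter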
VP16 Luc counter – Gal4-VP16 luciferase reporter inhibitors, counter-screen for COUP-TFII antagonist project, cell-based, luminescence, HEK293 | shares compounds with COUP-TFII inh | inhibition, % at 8.5 µM | 2,500 tested, 25% active | AID 687007, 2013; in the data active = inhibition above about 13%
NR2F2 inh conf – NR2F2 transcriptional activity inhibitors, confirmation, cell-based, luciferase reporter, HEK293, triplicate. shares compounds with COUP-TFII inh. HEK293 NGFI-A luciferase reporter, luminescence. inhibition, % at 8.5 µM. 2,500 tested, 45% active. AID 687008, 2013;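 active = mean inhibition over three repeats above a set limit taken from the earlier primary screen, cut at about 38% in these data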
Hits are given with their value; - = inactive; . = not tested or not shown. Rows were chosen to be rich in hits. Some 0.81% of all compounds tested hit in one or more screens of this group.

SMILES	COUP-TFII inh	SRC2 inh	NR5A2 inv ag	SRC1 inh	NCOA3 inh	VP16 Luc counter	NR2F2 inh conf
CN(Cc1ccc(F)cc1)C(=O)c1cccc2c1C(=O)N(Cc1cccnc1)C2	-	-	.	.	.	.	.
COc1ccc(NS(=O)(=O)c2ccc3c(c2)OCCO3)cc1OC	57	-	-	-	-	-	40
CCc1ccc(C(=O)OCC(=O)c2c(N)n(CC(C)C)c(=O)n(C)c2=O)cc1	47	-	-	-	-	-	-
O=Cc1s/c(=N\S(=O)(=O)c2ccccc2)n(CCCCl)c1Cl	59.9	-	-	-	-	62.4	45.9
Cc1ccc(N/C(N)=N/c2nc3c(c(=O)[nH]2)CCCC3)c(C)c1	-	-	-	-	-	.	.
Cc1ccc(OCCNC(=O)Cc2ccc(F)cc2)cc1	-	-	-	-	-	.	.
COc1ccc(NC(=O)C2(C)Cc3c(-c4ccc(N(C)C)cc4)ccnc3O2)cc1 (stereo not drawn)	-	-	-	-	-	.	.
CC(C)/C=C(/C(=O)c1ccc(Cl)cc1Cl)n1cncn1	-	-	-	-	-	.	.
Cn1nc(CC(=O)N2CCN(c3ccccc3)CC2)c2ccccc2c1=O	-	-	-	-	-	.	.
CCOC(=O)CN1C(=O)[C@]2(OCCC=C[C@H]2C)c2c(Br)cccc21	-	-	.	.	.	.	.
N/N=c1\sc2ccccc2n1-c1ccccc1	-	-	-	-	-	.	.
Cc1ccc(NC(=O)C2CCN(S(=O)(=O)c3ccc4c(c3)CC(C)N4C(=O)C3CCC3)CC2)nc1 (stereo not drawn)	45	-	-	-	-	-	-
Cc1sc2ncnc(NCC(c3ccco3)N3CCCC3)c2c1C (stereo not drawn)	-	-	-	-	-	.	.
COc1cc(C=C2CN(C)C(=O)C2=O)ccc1O	-	-	-	-	-	.	.
Cc1c(CCC(=O)N2CCC(C(=O)O)CC2)c(=O)oc2cc3oc4c(c3cc12)CCCC4	60.5	62.7	-	-	-	-	-
CN(C)C(=O)COc1ccc2ccc(=O)oc2c1	-	-	-	-	-	.	.
Cc1nccn1CCOc1ccccc1Cl	68	-	-	-	-	-	-
Nc1c2c(nc3ccccc13)CSCC2	-	-	-	-	-	.	.
CC(C)(C)c1ccc(Oc2ccc(NC(=O)C3CC=CCC3C(=O)O)cc2)cc1 (stereo not drawn)	91	78	-	-	-	15	-
COc1ccc(Cc2nc3ccc(C(=O)N4CCN(C)C(C)C4)cc3o2)cc1OC (stereo not drawn)	49	-	-	-	-	-	46
NC1=C(Cl)C(=O)c2ccccc2C1=O	-	-	-	-	-	.	.
O=S(=O)(NCC1CCCO1)c1ccc(-c2ccc(S(=O)(=O)NCC3CCCO3)cc2)cc1 (stereo not drawn)	68	-	-	-	-	-	64
Cc1cc2cc(CCNC(=O)CCCc3ccccc3)c(=O)[nH]c2cc1C	-	-	-	-	-	.	.
CCOC(=O)C1CCCCN1C(=O)CCc1c(C)nc2cc(-c3ccccc3)nn2c1C (stereo not drawn)	52	70	-	-	-	-	-
Cc1cccc(N2CC(C(=O)Nc3cccc(S(=O)(=O)N4CCCCC4)c3)CC2=O)c1C (stereo not drawn)	47.0	-	-	-	-	-	-
SMILES	COUP-TFII inh	SRC2 inh	NR5A2 inv ag	SRC1 inh	NCOA3 inh	VP16 Luc counter	NR2F2 inh conf
CCC(C)Nc1nc(-c2ccccn2)nc2ccccc12 (stereo not drawn)	38	-	81	-	64	-	-
CCN1/C(=C/c2ccc3cccc(C)c3[n+]2CC)Sc2ccccc21	74	-	-	-	-	19	66
Cc1ccnn1CCC(=O)N1CCCC(CCC(=O)N2CCN(c3ccccn3)CC2)C1 (stereo not drawn)	-	-	-	-	-	.	.
O=C1Nc2cc(Cl)c(Cl)cc2N(O)N1c1ccc(Cl)c(Cl)c1	-	-	-	-	-	.	.
Cc1ccccc1OC1C(=O)N(Cc2ccc3c(c2)OCO3)C1c1sccc1C (stereo not drawn)	-	-	-	-	-	.	.
COc1ccc(CC(=O)Nc2cccc(S(=O)(=O)N3CCOCC3)c2)cc1OC	47.0	-	-	-	-	-	-
CSCCC(C(=O)NC1CCCC1)n1c(C2CCCC2)nc2ccccc21 (stereo not drawn)	-	-	-	.	.	.	.
c1ccc2c(c1)[nH]c1c(N3CCCC3)ncnc12	44	-	-	-	-	-	-
CCn1c(SCC(=O)c2[nH]c(C)c(C(C)=O)c2C)nnc1-c1cccs1	52.4	-	-	-	-	-	-
O=C(CSc1nc2nc(-c3cccs3)cc(C(F)(F)F)c2c(=O)[nH]1)C(F)(F)F	38	-	-	-	-	-	-
COC(=O)C1CN(Cc2cn(Cc3ccc(F)cc3)nn2)CCS(=O)(=O)N1Cc1ccc(C)cc1 (stereo not drawn)	-	-	.	.	.	.	.
CCOc1ccc2[nH]c3c(N4CCc5ccccc5C4)ncnc3c2c1	-	-	-	-	-	.	.
CCCOc1ccc(C2NC(=O)NC2=O)cc1 (stereo not drawn)	-	-	-	-	-	.	.
COc1ccccc1OCc1ccc(C(=O)Nc2ccncc2)o1	39	-	-	-	-	-	-
CCOc1cccc(/C=N/NC(=S)Nc2ccccc2[N+](=O)[O-])c1O	81.7	59.9	79.2	84.2	80.0	-	67.2
O=C(CN1C(=O)C(=O)N(C2CCCC2)C1=O)Nc1ccc(OC(F)F)cc1	-	-	-	-	-	.	.
CCOC(=O)C1=CCN(S(=O)(=O)c2ccccc2F)C1c1ccc(Br)cc1 (stereo not drawn)	-	-	.	.	.	.	.
CNC(=O)c1ccc(CN(C)C(=O)/C=C/c2ccc(S(=O)(=O)N3CCCCCC3)cc2)cc1	-	-	-	-	-	.	.
CC(=O)N1c2ccc(S(=O)(=O)N3CCCC(C(=O)Nc4ccc(F)cc4)C3)cc2CC1C (stereo not drawn)	46	-	-	-	-	-	-
CCc1ccc(C(=O)Nc2nc3ccccc3[nH]2)cc1	74	68	-	-	-	-	-
CS(=O)(=O)N(CC(=O)N1CCN(Cc2ccc3c(c2)OCO3)CC1)Cc1ccc(Cl)cc1	40	-	-	-	-	-	-
CCCCn1c(CN(C)Cc2ccccc2)nc2c1c(=O)n(C)c(=O)n2C	40	-	-	-	-	-	-
